# Source: PubChem (National Center for Advancing Translational Sciences (NCATS))
# HCMV inh: blocks human cytomegalovirus replication; HFF cells, HCMV-luciferase reporter, 72 h; hits give low values; activity change, negative = inhibition, % at 57.5 µM; 4.5% of 410,000 active; AID 1259415; in the data active = activity change below about -60%; inconclusive = no clear call, values can overlap the other calls; inactive = above about -39%
#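 Inhibition of viral replication was scored as loss of reporter luminescence in HFFs infected with HCMV-luciferase (MOI 1 PFU/cell) for 72 h; compounds tested at 2 doses, normalized to buffer and Salinomycin controls.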
# Vaccinia mCherry: inhibitors of vaccinia virus infection (mCherry reporter signal) | Vaccinia virus mCherry reporter infection, fluorescence | Potency, µM (top dose mostly 36.5 µM), for the others: at the top dose activity change, negative = inhibition, actives largely listed as inhibitors | 0.63% of 310,000 active | AID 720579; calls by dose curve; tested in A549 cells; also: potency is read from the fitted curve at half-maximal effect; nearly all actives have a fitted effect of over 35% in size
# VACV Venus inh: inhibitors of vaccinia virus (Venus reporter). 0.46% of 330,000 active. AID 720580. Potency, µM (top dose mostly 36.5 µM), for the others: top-dose activity change, negative = inhibition, actives largely listed as inhibitors. Vaccinia virus Venus reporter expression, fluorescence; calls by dose curve; tested in A549 cells; also: potency is read from the fitted curve at half-maximal effect; nearly all actives have a fitted effect of over 30% in size
# HCV inhibitor: inhibitors of hepatitis C virus infection; Huh7.5.1 HCVcc-Cre infection, luciferase reporter, 44 h; Potency, µM (doses to about 41.8 µM), for the others: at the highest dose activity change, negative = inhibition, usual class: inhibitors; 3.4% of 340,000 active; AID 651820; active = well fitted inhibition curve with a large enough effect; inconclusive = small, poorly fitted or top-dose-only effect, or another doubt; inactive = no such curve, though single readings can be large or run the other way; also: potency is read from the fitted curve at half-maximal effect
#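 1,000 cells/well; 4 h culture; + compound; + HCVcc-Cre (~0.5 moi); 44 h; luciferase substrate, RT 15 min; read 15 sec.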
# FMDV inh: foot and mouth disease virus antiviral activity; 1.2% of 410,000 active; FMDV antiviral cell-based qHTS; Potency, µM (titrated, usually from 57.9 µM), for inactives: at the top dose activity change, negative = inhibition, hits mostly inhibitors; AID 1159524; calls by dose curve; tested in HEK293T cells; also: read-out not given here; potency is read from the fitted curve at half-maximal effect; nearly all actives have a fitted effect of over 45% in size
# Starred values were filed as active, the others as inactive; i = inactive; u = inconclusive; x = no result given; [ ] = another dose, or the depositor's remark. This is a sample that favours compounds with a hit; in the whole collection about 7.3% have one here. % is scaled to controls: 0 for no effect and ±100 for the full control effect.
SMILES,HCMV inh,Vaccinia mCherry,VACV Venus inh,HCV inhibitor,FMDV inh
CCOc1ccccc1/C=C(\C#N)C(=O)NC1CC1,-35,x,x,-2%,-20%
CCN(C(=O)CSc1ncccc1C(=O)Oc1cccc([N+](=O)[O-])c1)c1cccc(C)c1,32,-14%,-7%,-2%,25µM*
CC(C(=O)c1ccc(-c2ccccc2)cc1)[n+]1ccccc1 (stereo unspecified),-97*,-27%,-27%,u,-21%
Cc1ccccc1NC(=O)c1ccc(N(Cc2ccccc2)S(C)(=O)=O)cc1,u,1%,-7%,x,-2%
CC(C)Oc1ccc(CNC(=O)c2ccc(CS(=O)Cc3ccccc3Cl)o2)cc1 (stereo unspecified),-16,-15%,-6%,x,u
CN(C)c1ccc(C(C[N+](=O)[O-])c2c(N)n(C)c(=O)n(C)c2=O)c(F)c1C#N (stereo unspecified),x,x,x,-8%,35µM*
CCOC(=O)C1CCCN(C(=O)c2cnn(-c3ncc4c(n3)-c3ccccc3CCC4)c2C2CC2)C1 (stereo unspecified),x,-2%,0%,x,44%
Cc1nnc(SCC(=O)NCC2CCCO2)n1-c1ccccc1 (stereo unspecified),20,x,x,15%,-19%
Cc1cc2oc(=O)c(CC(=O)NCCCO)c(C)c2c2occ(C(C)(C)C)c12,u,x,x,-11%,0%
O=C(NCCc1ccccc1Cl)c1cc2ccccn2n1,0,-12%,-11%,x,34%
C/C(=C\C(=O)c1c(O)cc(C)oc1=O)N(C)C,-8,13%,0%,19%,2%
CC(C)Cc1nc2cc(NS(=O)(=O)N(C)C)cc(C(=O)N3CCSCC3)c2n1C,x,-1%,1%,x,23%
Cc1cnc(C(=O)Nc2ccccc2-c2ccc(C)o2)cn1,29,-13%,0%,7.9µM*,-8%
COc1ccc(Br)cc1C(=O)Nc1ccccc1N1CCN(C(=O)c2ccccc2)CC1,u,u,u,11µM*,0%
COc1ccccc1-[n+]1c(C)cc(/C=C2\Sc3ccccc3N2C)cc1C,-80*,x,x,u,4µM*
CCOC(=O)c1ccc(-n2c(C)nc3c(cnn3-c3ccc(Cl)cc3)c2=O)cc1,9,22%,16%,u,u
S=C(NN=Cc1ccccn1)N(Cc1ccccn1)Cc1ccccn1,-77*,5.6µM*,u,1.3µM*,-15%
CCCCN(C)C(=O)c1sc(=O)n(Cc2ccccc2F)c1C,-27,i,5%,x,-6%
COc1ccccc1C(=O)NC(=S)Nc1ccc(NC(=O)c2ccco2)cc1,-75*,-3%,-3%,-20%,-2%
Cc1cc(C)n(-c2cc(N3CCN(C(=O)c4cccc(Br)c4)CC3)ccc2[N+](=O)[O-])n1,-27,-16%,u,u,14µM*
COC(=O)c1cn([C@@H]2C[C@@H](C(=O)N3CCCCCC3)N(Cc3cc4ccccc4s3)C2)nn1,x,-7%,-8%,x,2%
CCCCCC1=C(C(=O)OC)C(C(=O)OCC)N(S(=O)(=O)C(F)(F)F)c2ccccc21 (stereo unspecified),-16,i,-16%,11µM*,u
Cc1nc2cnc(Oc3cccc(Cl)c3)nc2n(Cc2ccc(F)cc2)c1=O,x,x,x,x,-28%
Cc1ccc(S(=O)(=O)N2CCN(CC(=O)Nc3ccc([N+](=O)[O-])cc3)CC2)cc1C,u,-19%,-27%,-16%,-26%
CCn1c(C)c(C(C)=O)c(NCc2ccccc2)nc1=S,-81*,-19%,-8%,0%,51%
SMILES,HCMV inh,Vaccinia mCherry,VACV Venus inh,HCV inhibitor,FMDV inh
CN(C)CCC(=O)N1C/C(=C/c2ccccc2)C(=O)/C(=C\c2ccccc2)C1,-98*,8.9µM*,11µM*,u,8.9µM*
CCOC(=O)c1sc(NC(=O)c2cccnc2)c(C#N)c1C,17,-13%[1.46 µM],12%,-2%,-12%
COC(=O)c1ccccc1NC(=O)c1cc2nc(-c3ccc(OC)cc3)cc(C(F)(F)F)n2n1,-8,6%,-4%,x,-4%
OC1CCCN(c2c3c(nc4cc(-c5cccc(Cl)c5)nn24)CCC3)C1 (stereo unspecified),2,-22%,-24%,u,x
Cc1ccccc1-n1nc(C(=O)c2cccs2)cc(-c2nc3ccccc3[nH]2)c1=N,2,x,x,10µM*,-10%
CCCN1CCc2c(sc(NC(=O)c3ccc(S(=O)(=O)N4CCN(C(=O)OCC)CC4)cc3)c2C(N)=O)C1,-3,x,x,u,-23%
Cn1c(-c2cccc(C(F)(F)F)c2)cc2cnc(Nc3ccc4c(c3)OCCO4)cc21,18,x,x,x,x
O=S(=O)(c1ccc2ccccc2c1)N(CC(O)COCc1ccco1)c1ccccc1 (stereo unspecified),-18,x,x,-19%,-19%
O=C(NC1CCCCC1)C(c1cccnc1)N(C(=O)CCl)c1ccccc1Cl (stereo unspecified),-103*,u,10µM*,3.2µM*,-13%
CC(C)CNC(=O)c1csc(C(O)C(C)C)n1 (stereo unspecified),-3,x,x,x,x
CCOC(=S)SCC(=O)Nc1nc(-c2ccc(Br)cc2)cs1,-100*,u,u,u,u
CCOC(=O)CCCc1cc[c]([Sb](=[O])([OH])[OH])cc1,x,-7%,-16%,x,x
COc1ccc(CNC(=O)Cn2c(SCC(=O)Nc3ccc(C)c(C)c3)nc3ccccc32)cc1,-67*,u,u,x,-12%
Cc1cc(C)c2c(=O)cc(C(=O)Nc3sc4c(c3C(=O)NCc3ccccc3)CCCC4)oc2c1,1,i,-10%,x,0%
O=C(Nc1nnc(C2CC2)o1)c1ccc(S(=O)(=O)N2CCCCC2)cc1,-61*,u,-3%,-5%,3%
FC(F)(F)c1nc2ccccc2n2c(-c3ccc(Cl)cc3)nnc12,-106*,x,u,5%,u
COc1ccc2c(c1)C(n1ccc3ccccc31)C(=O)N2Cc1ccc(C(F)(F)F)cc1 (stereo unspecified),27,x,x,x,x
O=C1COc2ccc(-c3csc(=Nc4ccc(OC(F)F)cc4)n3CC3CCCO3)cc2N1 (stereo unspecified),-94*,x,x,u,22µM*
CCn1c(COc2ccc(=O)n(-c3ccccc3)n2)nnc1SCc1cccc(OC)c1,-1,x,x,17%,1%
CCc1ccccc1OCC(=O)Nc1cc(S(=O)(=O)N2CCOCC2)ccc1N1CCCCC1,-28,u,-19%,11µM*,-8%
Cc1cc(N/N=C/c2ccccc2)nc(NCc2ccccc2)n1,-8,10µM*,u,6.3µM*,-7%
CCOC(=O)C[n+]1cccc(Br)c1,x,-1%,-7%,x,x
CC(=O)N1CCC2(CC1)C/C(=N\NC(=S)Nc1ccccc1F)c1cc(O)ccc1O2,-82*,u,-16%,u,-4%
COc1ccc([C@H]2NC(=O)C[C@H]2C(=O)N2CCOCC2)cc1,-15,x,x,x,x
